Reference: PubChem BioAssay (NCI)
The panel holds about 83,000 compounds, 20% with a hit somewhere; the sample as a whole holds those more often.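 Negative percent growth values reflect cell death: -40 means 40% of the cells present at the start died, and -100 means all died.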 The source made the active and inactive calls. The calls were made as follows: active = growth percent below 10; inactive = the rest.

Columns and labels:
Test in all cases: NCI-60 one-dose screen, 48 h (100 = growth as untreated, 0 = no growth, -100 = all killed)
Conditions in all cases: 10 µM unless noted
[1] = system: DU-145 prostate
[2] = system: K-562 leukemia
[3] = system: MALME-3M melanoma
[4] = system: MDA-MB-231 breast
[5] = system: RXF 393 renal
[6] = system: SF-268 CNS
[7] = system: SF-295 CNS
[8] = system: SF-539 CNS
[9] = system: UACC-257 melanoma
[10] = system: M14 melanoma
[11] = system: HCT-15 colon
[12] = system: HT29 colon
[13] = system: SNB-19 CNS
[14] = system: U251 CNS
[15] = system: PC-3 prostate
[16] = system: SK-MEL-5 melanoma
[17] = system: UACC-62 melanoma
[18] = system: LOX IMVI melanoma
[19] = system: SK-MEL-28 melanoma

Measured: growth

C=C(C)[C@@H]1CC[C@]2(C(=O)O)CC[C@]3(C)[C@H](CC[C@@H]4[C@@]5(C)C[C@@H](CC#Cc6ccc(C(F)(F)F)cc6)[C@H](O)C(C)(C)[C@@H]5CC[C@]43C)[C@@H]12
inactive: [1] 22.6% | [6] 12.6% | [11] 36.2% | [12] 15.7% | [13] 30.8%
active: [2] 7.68% | [3] -43.3% | [4] -10% | [5] -34.4% | [7] -21.6% | [8] -59.5% | [9] 7.33% | [10] -51.7% | [14] -4.28% | [15] -52.2% | [16] -32.9% | [17] -31.5% | [18] -53.5% | [19] -40.8%

O=C(NCCCNc1nccc(-n2ccc3cccnc32)n1)c1c(F)cccc1F
inactive: [1] 107% | [2] 98.7% | [3] 106% | [4] 95.5% | [5] 108% | [6] 96.3% | [7] 98.4% | [8] 97.9% | [9] 113% | [10] 102% | [11] 99.9% | [12] 104% | [13] 95.7% | [14] 102% | [15] 96.8% | [16] 99.2% | [17] 97.6% | [18] 102% | [19] 111%

NC(=O)CCCN1C/C(=C\c2ccccc2)C(=O)c2ccccc21
inactive: [1] 102% | [2] 97.1% | [3] 105% | [4] 100% | [5] 81.9% | [6] 90.2% | [7] 94.3% | [8] 105% | [9] 87.5% | [10] 103% | [11] 105% | [12] 93.2% | [13] 88.7% | [14] 96.7% | [15] 89.6% | [16] 104% | [17] 87.2% | [18] 104% | [19] 95.7%

NC1N=C(SCC(=O)N2CCN(c3cc4c(cc3F)c(=O)c(C(=O)O)cn4C3CC3)CC2)NC(=O)/C1=C/c1ccc(Cl)cc1 (stereo unspecified)
inactive: [1] 112% | [2] 99.2% | [3] 108% | [4] 104% | [5] 110% | [6] 96.2% | [7] 94.4% | [8] 97.8% | [9] 105% | [10] 104% | [11] 97.3% | [12] 111% | [13] 99.7% | [14] 99.8% | [15] 95.4% | [16] 102% | [17] 99.9% | [18] 102% | [19] 110%

Cc1ccc(N2CCN(C(C)C(N)=O)CC2)cc1 (stereo unspecified)
inactive: [1] 116% | [2] 114% | [3] 107% | [4] 102% | [5] 111% | [6] 100% | [7] 103% | [8] 110% | [9] 127% | [10] 99.2% | [11] 115% | [12] 118% | [13] 101% | [14] 107% | [15] 105% | [16] 110% | [17] 91.4% | [18] 107% | [19] 119%

O=C(CSc1nc2ccccc2[nH]1)c1ccc(N2CCOCC2)cc1
inactive: [1] 107% | [2] 99.5% | [3] 100% | [4] 103% | [5] 98.1% | [6] 103% | [7] 96.8% | [8] 100% | [9] 102% | [10] 106% | [11] 99.4% | [12] 113% | [13] 98.7% | [14] 103% | [15] 100% | [16] 105% | [17] 97.1% | [18] 94.8% | [19] 114%

O=S(=O)(NCCCNc1nccc(-n2ccc3cccnc32)n1)c1ccc(Br)cc1
inactive: [1] 104% | [2] 101% | [3] 118% | [4] 104% | [5] 107% | [6] 94.9% | [7] 104% | [8] 103% | [9] 118% | [10] 110% | [11] 102% | [12] 107% | [13] 102% | [14] 106% | [15] 96.5% | [16] 101% | [17] 99.5% | [18] 96.3% | [19] 108%

CN(C)c1cccc2c(S(=O)(=O)/N=C(\N)Nc3nc4ccccc4s3)cccc12
inactive: [1] 96% | [2] 21.9% | [3] 73.7% | [4] 68.3% | [5] 54.6% | [6] 69.7% | [7] 33.6% | [8] 52.4% | [9] 78.3% | [10] 45.3% | [11] 42.9% | [12] 48.2% | [13] 53.6% | [14] 55.4% | [15] 48.2% | [16] 40.5% | [17] 42.8% | [18] 51.7% | [19] 78.9%

CN1CCN(Cc2ccc(NC(=O)c3cncc(C#Cc4cnc(N)c5cnccc45)c3)cc2C(F)(F)F)CC1
inactive: [1] 10% | [6] 16.5% | [13] 32% | [14] 28.9% | [15] 26.8%
active: [2] 1.52% | [3] -75.6% | [4] -61.2% | [5] -48.3% | [7] 8.91% | [8] -73.8% | [9] -1.75% | [10] -41.6% | [11] 7.9% | [12] -14.7% | [16] -45.3% | [17] -74.8% | [18] -93.4% | [19] -84.5%
